# Laboratory results: PubChem BioAssay (EPA / NIEHS)
# Inconclusive results are not listed. The source made the active and inactive calls. The calls were made as follows, unless noted: active = hit-call score of the fitted dose curve at least 0.9, where 1 is the maximum; inconclusive = response in the unintended direction; inactive = score below 0.9.
# Columns and labels:
# [1] = read-out: xenobiotic metabolism (CYP1A2), CYP1A2 (gene 1544); test: CLD_CYP1A2_6hr: CellzDirect (CLD) Gene Expression Assay for xenobiotic metabolism (CYP1A2) at 6 hours (AID 2283663);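 as to AC50: potency is for induction meaning a rise in mRNA above DMSO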
# Procedure, shortened: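 Primary human hepatocytes from two donor preparations, dosed daily with multiple concentrations in 0.2% DMSO and harvested at 6 h. CYP1A2 mRNA induction measured by chemiluminescent qNPA, gain of signal fitted against DMSO; cytotoxicity flagged morphologically.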
# [2] = Tanguay_ZF_120hpf_TR_legacy: (Legacy) Oregon State University Tanguay Lab 120 Hour Post-fertilization zebrafish Assay for Touch Response (AID 2283667)
# Procedure, shortened: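 Tropical 5D wild-type zebrafish embryos were exposed statically in sealed, foil-covered plates at 28C until 120 hpf, with 0.64% (vol/vol) final DMSO. Touch response was scored as present or absent; embryos that died were not scored.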
# [3] = read-out: glucuronosyltransferase (UGT1A1), UGT1A1 (gene 54658); test: CLD_UGT1A1_6hr: CellzDirect (CLD) Gene Expression Assay for glucuronosyltransferase (UGT1A1) at 6 hours (AID 2283672)
# Procedure, shortened: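 Primary human hepatocytes from two donor preparations, dosed with fresh solutions in 0.2% DMSO, harvested at 6 h. UGT1A1 mRNA measured by qNPA chemiluminescence; induction fitted upward versus DMSO.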
# [4] = read-out: ABC Transporter (ABCB11), ABCB11 (gene 8647); test: CLD_ABCB11_6hr: CellzDirect (CLD) Gene Expression Assay for ABC Transporter (ABCB11) at 6 hours (AID 2283675);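 also: hits raise ABCB11 mRNA level so AC50 marks induction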
# Procedure, shortened: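 Human primary hepatocytes (two donor preparations) given fresh chemical daily at multiple concentrations, vehicle 0.2% DMSO. ABCB11 mRNA induction measured 6 h after dosing by qNPA chemiluminescence versus DMSO; cytotoxicity annotated from morphology.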
# [5] = CLD_ACTIN_6hr: CellzDirect (CLD) Gene Expression Assay for Baseline Control (Actin) at 6 hours (AID 2283676);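 also: active means increased actin mRNA relative to DMSO vehicle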
# Procedure, shortened: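 Primary human hepatocytes dosed with fresh chemical solutions (vehicle 0.2% DMSO), harvested at 6 h. Actin mRNA quantified by quantitative nuclease protection assay with chemiluminescent read-out, as background control relative to DMSO.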
# [6] = read-out: Cytochrome P450 2B6 (Homo sapiens) (UniProt P20813); test: CLD_CYP2B6_6hr: CellzDirect (CLD) Gene Expression Assay for xenobiotic metabolism (CYP2B6) at 6 hours (AID 2283677);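 also: actives raise CYP2B6 transcript above DMSO baseline so AC50 marks an inducer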
# Procedure, shortened: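 Primary human hepatocytes dosed with chemicals at multiple concentrations, vehicle 0.2% DMSO; CYP2B6 mRNA induction measured 6 h after dosing by quantitative nuclease protection assay with chemiluminescence, gain of signal fitted relative to DMSO.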
# [7] = CCTE_Padilla_ZF_144hpf_TERATOSCORE: (Legacy) CCTE's 144 Hour Post-fertilization zebrafish Assay Teratoscore, Padilla Lab (AID 2283679; active = hit-call score of the fitted dose curve at least 0.9, where 1 is the maximum; inactive = score below 0.9;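 as to AC50: zebrafish embryos with chorions exposed by immersion from 6-8 hpf to 5 dpf with daily renewal; teratogenicity score from eye scoring of death hatching and malformations at 144 hpf; higher score means more developmental defects relative to DMSO baseline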)
# Procedure, shortened: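 Larvae scored by eye at 144 hpf for death, hatching and malformations after a day in clean Hanks'. Before that, daily-renewed exposure at 80 uM (0.4% DMSO, 26C) from roughly 6-8 hpf through 5 dpf, 4 embryos per chemical.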
# [8] = read-out: Cytochrome P450 3A4 (Homo sapiens) (UniProt P08684); test: CLD_CYP3A4_6hr: CellzDirect (CLD) Gene Expression Assay for xenobiotic metabolism (CYP3A4) at 6 hours (AID 2283680)
# Procedure, shortened: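 Primary human hepatocytes (two donor preparations) dosed; CYP3A4 mRNA harvested at 6 h and quantified by qNPA chemiluminescence. Gain of signal fitted against 0.2% DMSO vehicle; cytotoxicity flagged by phase-contrast morphology.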
# [9] = read-out: xenobiotic metabolism (CYP1A2), CYP1A2 (gene 1544); test: CLD_CYP1A2_24hr: CellzDirect (CLD) Gene Expression Assay for xenobiotic metabolism (CYP1A2) at 24 hours (AID 2283683)
# Procedure, shortened: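 Primary human hepatocytes from two donor preparations dosed daily with multiple concentrations of chemical, 0.2% DMSO vehicle. CYP1A2 mRNA at 24 h quantified by qNPA chemiluminescence; gain of signal analyzed relative to DMSO. Cytotoxicity flagged by phase-contrast morphology.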
# [10] = read-out: ABC Transporter (ABCB1), ABCB1 (gene 5243); test: CLD_ABCB1_24hr: CellzDirect (CLD) Gene Expression Assay for ABC Transporter (ABCB1) at 24 hours (AID 2283684)
# Procedure, shortened: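 Primary human hepatocytes, two donor preparations, dosed daily with fresh solutions; vehicle 0.2% DMSO; harvested at 24 h. ABCB1 mRNA measured by quantitative nuclease protection assay (chemiluminescence); morphology-based cytotoxicity annotated.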
# [11] = read-out: organic anion transporter (SLCO1B1), SLCO1B1 (gene 10599); test: CLD_SLCO1B1_6hr: CellzDirect (CLD) Gene Expression Assay for organic anion transporter (SLCO1B1) at 6 hours (AID 2283668);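 also: active means mRNA induction above DMSO baseline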
# Procedure, shortened: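 Primary human hepatocytes dosed daily with test chemicals (multiple concentrations) in 0.2% DMSO vehicle; harvested at 6 h. SLCO1B1 mRNA quantified by qNPA chemiluminescence, fitted as gain-of-signal versus DMSO; cytotoxicity from phase-contrast morphology flagged alongside.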
# [12] = CLD_ACTIN_24hr: CellzDirect (CLD) Gene Expression Assay for Baseline Control (Actin) at 24 hours (AID 2283670)
# Procedure, shortened: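 Primary human hepatocytes dosed over multiple concentrations with 0.2% DMSO vehicle; actin mRNA measured at 24 h by qNPA chemiluminescence. Background control endpoint, fitted as gain of signal versus DMSO.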
# [13] = read-out: HMG-CoA synthase (HMGCS2), HMGCS2 (gene 3158); test: CLD_HMGCS2_6hr: CellzDirect (CLD) Gene Expression Assay for HMG-CoA synthase (HMGCS2) at 6 hours (AID 2283682);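 also: actives raise HMGCS2 transcript above the 0.2% DMSO vehicle baseline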
# Procedure, shortened: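 Primary human hepatocytes dosed daily with fresh chemical, 0.2% DMSO vehicle; HMGCS2 mRNA measured at 6 h by qNPA chemiluminescence. Gain of signal fitted against DMSO; cytotoxicity flagged from phase-contrast morphology.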
# [14] = read-out: xenobiotic metabolism (CYP1A1), CYP1A1 (gene 1543); test: CLD_CYP1A1_24hr: CellzDirect (CLD) Gene Expression Assay for xenobiotic metabolism (CYP1A1) at 24 hours (AID 2283673);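 also: CYP1A1 mRNA level by quantitative nuclease protection with chemiluminescence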
# Procedure, shortened: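 Primary human hepatocytes dosed daily with fresh solutions in 0.2% DMSO vehicle. mRNA measured at 24 h by quantitative nuclease protection assay with chemiluminescence; gain-of-signal fit versus DMSO, with morphology-based cytotoxicity flags.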
# Chain of Cytochrome P450 3A4 (Homo sapiens) (P08684 whole entry, looked up): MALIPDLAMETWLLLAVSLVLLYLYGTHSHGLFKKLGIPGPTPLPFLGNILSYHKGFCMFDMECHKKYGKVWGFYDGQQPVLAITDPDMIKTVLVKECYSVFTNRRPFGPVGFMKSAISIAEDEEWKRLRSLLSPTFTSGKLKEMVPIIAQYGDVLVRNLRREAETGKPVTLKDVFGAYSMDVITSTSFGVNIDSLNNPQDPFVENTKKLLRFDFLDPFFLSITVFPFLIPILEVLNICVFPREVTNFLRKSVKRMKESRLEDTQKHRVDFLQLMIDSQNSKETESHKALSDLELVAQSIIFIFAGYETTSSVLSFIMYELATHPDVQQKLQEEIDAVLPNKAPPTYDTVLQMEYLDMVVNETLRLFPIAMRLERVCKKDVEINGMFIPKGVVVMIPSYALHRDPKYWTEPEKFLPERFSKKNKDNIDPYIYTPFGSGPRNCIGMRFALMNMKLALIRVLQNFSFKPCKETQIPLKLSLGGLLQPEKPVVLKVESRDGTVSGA
smiles,measurement,setting,value
CC(C)[C@H](C(=O)O[C@H](C#N)c1cccc(Oc2ccccc2)c1)c1ccc(Cl)cc1,outcome,[1],inactive
same,AC50,[2],5.43 µM (active)
same,outcome,[3],inactive
same,outcome,[4],inactive
same,outcome,[5],inactive
same,AC50,[6],3.42 µM (active)
same,AC50,[7],0.166 µM (active)
same,outcome,[8],inactive
same,outcome,[9],inactive
same,outcome,[10],inactive
CON=C(C(=O)OC)c1ccccc1CON=C(C)c1cccc(C(F)(F)F)c1,outcome,[2],inactive
same,outcome,[11],inactive
same,outcome,[12],inactive
same,outcome,[3],inactive
same,outcome,[4],inactive
same,AC50,[6],10.2 µM (active)
same,AC50,[7],0.208 µM (active)
same,outcome,[8],inactive
same,outcome,[9],inactive
same,outcome,[10],inactive
Nc1c(Cl)cc([N+](=O)[O-])cc1Cl,outcome,[1],inactive
same,AC50,[2],38.8 µM (active)
same,outcome,[4],inactive
same,outcome,[5],inactive
same,AC50,[6],20 µM (active)
same,AC50,[7],76.3 µM (active)
same,outcome,[8],inactive
CCc1cccc(C)c1N(C(=O)CCl)C(C)COC (stereo not given),outcome,[1],inactive
same,outcome,[2],inactive
same,outcome,[12],inactive
same,outcome,[3],inactive
same,outcome,[5],inactive
same,AC50,[6],0.596 µM (active)
same,AC50,[7],50.9 µM (active)
same,AC50,[8],0.477 µM (active)
same,outcome,[13],inactive
same,outcome,[10],inactive
CCOP(=S)(OCC)SCCSCC,AC50,[1],3.97 µM (active)
same,outcome,[2],inactive
same,outcome,[12],inactive
same,outcome,[3],inactive
same,outcome,[4],inactive
same,outcome,[5],inactive
same,AC50,[6],14.1 µM (active)
same,outcome,[7],inactive
same,outcome,[8],inactive
same,outcome,[13],inactive
same,outcome,[10],inactive
CCCCOC(=O)[C@@H](C)Oc1ccc(Oc2ccc(C#N)cc2F)cc1,outcome,[1],inactive
same,outcome,[2],inactive
same,outcome,[12],inactive
same,outcome,[3],inactive
same,outcome,[5],inactive
same,outcome,[6],inactive
same,AC50,[7],2.1 µM (active)
same,outcome,[8],inactive
same,outcome,[13],inactive
same,outcome,[10],inactive
CC(C)=CC1C(C(=O)OCN2C(=O)C3=C(CCCC3)C2=O)C1(C)C (stereo not given),outcome,[1],inactive
same,outcome,[2],inactive
same,outcome,[3],inactive
same,outcome,[14],inactive
same,outcome,[5],inactive
same,AC50,[6],5.94 µM (active)
same,AC50,[7],12.3 µM (active)
same,outcome,[8],inactive
same,outcome,[9],inactive
COc1ccc(C(=CC(=O)N2CCOCC2)c2ccc(Cl)cc2)cc1OC,AC50,[2],42.4 µM (active)
same,outcome,[11],inactive
same,outcome,[3],inactive
same,outcome,[5],inactive
same,AC50,[6],4.1 µM (active)
same,AC50,[7],23.6 µM (active)
same,AC50,[8],2.29 µM (active)
same,outcome,[10],inactive
Nc1nc(N)nc(NC2CC2)n1,outcome,[2],inactive
same,outcome,[12],inactive
same,outcome,[3],inactive
same,outcome,[4],inactive
same,outcome,[5],inactive
same,outcome,[6],inactive
same,outcome,[7],inactive
same,outcome,[13],inactive
same,outcome,[9],inactive
same,outcome,[10],inactive
